Out of some 310,000 compounds screened, about 14,000 (4.5%) showed an effect of 50% or more. Effects have a minus sign here. The sample holds strong results, similar compounds and a random draw of the others, so the mix is not that of the screen.
The compounds below were run against human ether-à-go-go-related gene (hERG) potassium channel (human, UniProt Q12809) (assay: primary screen, population patch clamp on CHO cells stably expressing hERG; higher = less effect of the substance).
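Further: peak tail current of the secondary pulse compared with the same well before compound.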

human ether-à-go-go-related gene (hERG) potassium channel, sequence (Q12809 whole entry, looked up): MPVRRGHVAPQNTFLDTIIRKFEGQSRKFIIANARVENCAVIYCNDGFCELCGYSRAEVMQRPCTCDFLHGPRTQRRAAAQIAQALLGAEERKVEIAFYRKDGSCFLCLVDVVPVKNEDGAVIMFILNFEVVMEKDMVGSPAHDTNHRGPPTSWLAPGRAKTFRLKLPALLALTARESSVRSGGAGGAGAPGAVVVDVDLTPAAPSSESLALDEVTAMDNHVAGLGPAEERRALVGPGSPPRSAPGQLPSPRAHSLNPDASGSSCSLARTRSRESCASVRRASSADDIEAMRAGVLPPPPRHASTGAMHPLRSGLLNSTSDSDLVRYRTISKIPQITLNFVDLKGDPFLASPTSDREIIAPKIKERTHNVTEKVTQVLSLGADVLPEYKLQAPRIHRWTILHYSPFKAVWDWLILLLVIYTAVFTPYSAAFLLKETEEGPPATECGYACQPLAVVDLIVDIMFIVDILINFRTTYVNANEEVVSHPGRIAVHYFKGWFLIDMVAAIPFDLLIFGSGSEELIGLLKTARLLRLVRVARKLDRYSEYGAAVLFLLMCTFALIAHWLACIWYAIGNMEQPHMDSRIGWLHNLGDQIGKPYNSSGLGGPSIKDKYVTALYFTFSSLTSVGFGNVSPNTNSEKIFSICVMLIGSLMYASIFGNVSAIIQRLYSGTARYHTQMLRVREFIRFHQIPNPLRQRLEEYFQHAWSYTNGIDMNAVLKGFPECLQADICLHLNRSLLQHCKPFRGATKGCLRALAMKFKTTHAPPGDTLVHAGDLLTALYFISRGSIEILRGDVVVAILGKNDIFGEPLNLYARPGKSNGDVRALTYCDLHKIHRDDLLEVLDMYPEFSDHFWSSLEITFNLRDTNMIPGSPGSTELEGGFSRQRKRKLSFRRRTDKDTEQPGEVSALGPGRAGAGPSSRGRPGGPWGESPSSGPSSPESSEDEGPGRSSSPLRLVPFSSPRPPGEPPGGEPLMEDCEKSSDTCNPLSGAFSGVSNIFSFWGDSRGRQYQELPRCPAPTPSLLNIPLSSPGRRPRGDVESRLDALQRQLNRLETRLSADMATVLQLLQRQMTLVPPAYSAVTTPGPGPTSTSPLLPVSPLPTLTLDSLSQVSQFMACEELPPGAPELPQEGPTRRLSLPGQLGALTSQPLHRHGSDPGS

SMILES | hERG current change (%, negative = inhibition) at 10uM [%]
CCc1ccc(N2CC(C(=O)OCC(=O)Nc3ccc(C#N)cc3)CC2=O)cc1 (stereo not shown) | -57.9
CN1CCN(C(CNS(=O)(=O)c2ccc([N+](=O)[O-])cc2)c2ccc(F)cc2)CC1 (stereo not shown) | -67.6
Cc1ccc2c(c1)c1c(n2CCc2ccc(C)nc2)CCN(C)C1 | -15.8
COc1ccc(OC)c(NC(=O)CS(=O)(=O)Cc2nc(-c3ccccc3C)oc2C)c1 | 7.66
Brc1ccc(C2=CSC3=NCCN23)cc1 | -29.5
CC(Sc1nnc(N)s1)C(=O)NCc1ccc2c(c1)OCO2 (stereo not shown) | 0.709
CC(=O)NN1C(=O)c2ccccc2NC1c1ccc([N+](=O)[O-])o1 (stereo not shown) | 8.22
COc1coc(C(O)CN)cc1=O (stereo not shown) | 4.57
CCOc1ccccc1-c1nnc(CS(=O)(=O)c2ccccc2)o1 | -52.5
COc1cc2ncc(S(=O)(=O)c3ccccc3)c(N3CCCC(C)C3)c2cc1OC (stereo not shown) | -7.67
COc1ccc2[nH]c3c(NCc4ccco4)ncnc3c2c1 | -18.1
Nc1n[nH]c(N)c1N=Nc1ccc(Cl)cc1Cl | 19.1
CC(C)N1CCC(N2CCN(Cc3ccc(Oc4ncccn4)cc3)CC2CCO)CC1 (stereo not shown) | 23.9
O=C(Nc1ccc(N2CCN(C(=O)c3ccccc3)CC2)cc1)c1cccnc1 | -1.77
CC1Cc2ccccc2N1C(=O)COC(=O)CNC(=O)c1ccc(Br)o1 (stereo not shown) | -60.2
O=C(CCC(=O)N1CCOc2ccc(Cl)cc21)NCCCN1CCOCC1 | 6.57
Cc1cccc2cc(CN(CCCO)C(=O)Nc3cccc(Cl)c3)c(=O)[nH]c12 | -28.4
O=C(NC(=S)Nc1cccc(F)c1)c1cccc([N+](=O)[O-])c1 | 20.6
O=C1OC(CC(=O)N(Cc2nnc(-c3ccc(Cl)cc3)o2)C2CC2)c2ccccc21 (stereo not shown) | -67.8
O=C(NC(=S)N1CCN(c2ccc(Cl)cc2[N+](=O)[O-])CC1)c1ccco1 | -68.4

SMILES | hERG current change (%, negative = inhibition) at 10uM [%]
Cc1cc(=O)oc2c(CN3CCCC3)c(O)c(Cl)cc12 | 5.35
COC(=O)c1sccc1NC(=O)CC1NCCNC1=O (stereo not shown) | 0.0435
CC(C)Oc1ccc(CNC(=O)C2CCCN(S(=O)(=O)N3CCOCC3)C2)cc1 (stereo not shown) | -20.8
CCOC(=O)c1nn(-c2ccc(C)cc2)c(=O)cc1OCC(=O)N1CCN(c2ccccc2)CC1 | -51.9
CC(C)S(=O)(=O)c1cnc(N2CCOCC2)nc1N | 11.4
Cc1ccc(S(=O)(=O)N(CC(O)CN2CCCCC2)c2cccc([N+](=O)[O-])c2)cc1 (stereo not shown) | -78.8
CCOC(=O)CNC(=O)/C(=C\c1ccc(F)cc1)NC(=O)c1ccccc1 | -26.4
C=CCn1c(O)c(C(C)=NC2CC2)c(=O)[nH]c1=O | 9.27
COc1ccc([N+](=O)[O-])cc1NC(=O)COC(=O)/C=C/c1ccco1 | 1.54
Cc1cccnc1NC(=O)Nc1cccs1 | 12.4
CCN1CCN(C(=O)c2ccc(OC)c(S(=O)(=O)Nc3ccc(C)cc3)c2)CC1 | -18.4
Cc1ccc(C)c(NC(=S)NCCN(C2CCCCC2)C2CCCC2)c1 | -68.5
O=C(Nc1sc2c(c1C(=O)O)CCCC2)c1ccccc1Cl | 11.9
CCOc1ncccc1C(=O)Nc1cccc(S(=O)(=O)NC2=NCCC2)c1 | -6.34
CCCN1C(=O)/C(=C/C=C2\N(CC)c3ccccc3C2(C)C)SC1=S | 8.96
CCN(CC)C(=O)C1CCC(CNS(=O)(=O)c2cccc3cccnc23)CC1 (stereo not shown) | 4.52
CC(=O)N1CCc2cc(S(=O)(=O)NC(Cc3ccccc3)C(=O)NCCN3CCCCC3C)ccc21 (stereo not shown) | 5.72
Cc1cc(NCC(C)C)n2ncnc2n1 | 14
COc1ccc(N2CCN(c3nc4cc(C)ccc4cc3C=O)CC2)cc1 | 16.6
O=C(O)C(=O)O.c1ccc(CN2CCN(C(c3ccccc3)c3ccccc3)CC2)cc1 | 2.22
